# Measurements reported in PubChem BioAssay AID1347416 (National Center for Advancing Translational Sciences (NCATS), 2020).
# The campaign covered roughly 4,100 compounds. About 1,600 (39%) were called active. Not shown: some 25% with an inconclusive outcome. This is one part of the list. Values without a mark were called inactive. The call rests on the fitted dose curve; in most records, active means well fitted inhibition curve with a large enough effect; inconclusive means small, poorly fitted or top-dose-only effect; inactive means no such curve, though single readings can be large or run the other way.
# Experiment: qHTS Validation assay for Inhibitors of Plasmodium falciparum Dd2 growth in vitro; further: nearly all actives have a fitted effect of over 70% in size
# Conditions: P. falciparum Dd2 in RBCs, SYBR Green growth, 72 h; series mostly up to 28.7 µM; activity change, negative = inhibition: at the top concentration
# Outline: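 P. falciparum Dd2-infected red blood cells (2.5% hematocrit, 0.3% parasitemia) grown 72 h at 37 °C under 5% O2 with compounds in a titration, 29 uM to 0.5 nM final. Growth read as SYBR Green-1 fluorescence after ~16 h lysis; artesunate 300 nM as positive control.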
# On the % scale 0 is the no-effect control and ±100 the full control effect; potency means the concentration at half of the fitted maximal effect.
SMILES,"activity change, negative = inhibition",Potency
Oc1ccccc1Nc1nc(NCc2ccco2)c2ccccc2n1,,2.99 µM (active)
Cc1noc2c(NC3CCN(C)CC3)cc(-c3cccc(C(F)(F)F)c3)nc12,,13.7 µM (active)
CN(Cc1ccc(C2CC(=O)Nc3n[nH]c(C4CCC4)c32)o1)S(C)(=O)=O (stereo not given),18.7%,
CNC(=O)N1CCC(C2CCN(C(=O)CCCC(=O)O)C2)CC1 (stereo not given),13.7%,
COc1ccc(-c2cc3c(=O)n(CCNC(=O)c4ccc(OC)c(OC)c4)ccn3n2)cc1,-16.9%,
Cc1ccc(C)c(OCCn2cc(C(=O)c3ccco3)c3ccccc32)c1,,5.31 µM (active)
CCCc1noc(-c2cccn3c(CNC(=O)c4ccc(OC)cc4C)nnc23)n1,5.42%,
C1CCC(CNc2c3c(nc4nnnn24)CCCC3)CC1,,13.3 µM (active)
Cc1nc(C)c(C(=O)N2CC(Oc3ccc(-c4noc(-c5ccccc5)n4)cc3)C2)s1,-25.7%,
CCOc1cccc(CC(=O)Nc2ccc3nc(N4CCCCC4)cc(C)c3c2)c1OCC,,6.68 µM (active)
COc1cccc(C2C3=C(N=c4s/c(=C\c5ccccc5O)c(=O)n42)c2ccccc2CC3)c1OC (stereo not given),,2.99 µM (active)
CCN(CC(O)c1cccc(O)c1)C(=O)C12CC3CC(CC(C3)C1)C2 (stereo not given),,4.73 µM (active)
Cc1ccc(-c2nnc(Nc3ccc(O)cc3)c3ccccc23)cc1S(=O)(=O)N1CCN(C)CC1,,6.68 µM (active)
O=C(NCc1ccc2c(c1)OCO2)c1cnc2c(c1)N([S+](=O)([O-])c1cccnc1)CCC2,1.02%,
CCc1ccc(-c2nn(CC(=O)NC3CCCCC3)c3c2cnc2ccc(OC)cc23)cc1,,9.44 µM (active)
O=C(NCCc1c[nH]c2ccccc12)c1c(OCC2CC2)cc(=O)n2c1CCOCC2,-39.2%,
COc1cccc(CNC(=O)CN2C(=O)NC3(CCC(C(C)(C)C)CC3)C2=O)c1 (stereo not given),-13.8%,
CC(C)(C)C1CCc2[nH]c3ccccc3c(=O)c2C1 (stereo not given),,1.88 µM (active)
O=C(C[C@@H]1CCNC[C@@H]1Cc1cc(COc2ccccc2)on1)NCc1cccs1,-17.5% [at 43.1 µM],
CCn1nnc(NC(=O)c2ccc(C(C)(C)C)cc2)n1,,9.44 µM (active)
OCCNc1nc(Nc2ccc(Br)cc2)nc2ccccc12,,2.66 µM (active)
Cn1c(SCC(=O)N2c3ccccc3CCc3ccccc32)nnc1-c1cc2ccccc2cc1O,,8.41 µM (active)
CCCCC(=O)NC(c1ccc(C(C)C)cc1)c1ccc2cccnc2c1O (stereo not given),,7.5 µM (active)

SMILES,"activity change, negative = inhibition",Potency
Cc1oc2ccc(O)c(CN(C)Cc3ccccc3)c2c1C(=O)Nc1ccccc1,,2.37 µM (active)
Cc1cc(C)cc(N2C(N)=NC(N)=NC2c2cccc(Cl)c2)c1 (stereo not given),-28.9%,
Oc1cccc(C(Nc2nccs2)c2ccc3cccnc3c2O)c1 (stereo not given),,7.5 µM (active)
O=C1CO[C@H]2CCN(Cc3ccc(O)cc3)CC[C@@H]2N1c1ccccc1,-26.9% [at 43.1 µM],
COc1cc2ccccc2cc1C(=O)N1CC(C)CC(C)C1 (stereo not given),,2.37 µM (active)
Cc1ccc(Sc2ccc(N3CCCC(C(=O)Nc4ccc(F)c(Cl)c4)C3)nn2)cc1 (stereo not given),-3.9%,
O=C(NCCc1c[nH]c2ccccc12)[C@@H]1C[C@H]2C(=O)NCCCCCCN(C(=O)c3ccco3)[C@H]2C1,,10.6 µM (active)
COc1ccc(C(=O)NCc2nnc3ccc(-c4ccc(F)cc4)nn23)c(OC)c1,1.1%,
CCN1CCN(C(=O)c2ccc3c(c2)N(Cc2ccc(Cl)cc2)C(=O)c2ccccc2S3=O)CC1 (stereo not given),,0.668 µM (active)
O=C1Nc2ccc(-c3ccc(Cl)cc3)cc2C(=O)N2CCN(C(=O)c3ccccc3)C[C@H]12,-13.6%,
COc1ccc(-c2cc3c(=O)n(CCNC(=O)c4ccc(N(C)C)cc4)ccn3n2)cc1,-7.95%,
CCO[C@H]1OC(C(=O)N2CCN(Cc3ccccc3)CC2)=C[C@@H](C2CCCCC2)[C@@H]1CCCO,-29.6%,
COc1cc2c(cc1OC)[C@H](C)N(C(=O)COc1ccccc1)CC2,-6.38%,
CC(C)c1ccc(CN2CCc3ncc(C(=O)NCCN4CCNC4=O)n3CC2)cc1,21.5% [at 43.1 µM],
c1ccc2sc(Sc3ncnc4sccc34)nc2c1,,0.944 µM (active)
CCn1c(N2CCC(C)CC2)nc2c1c(=O)n(C)c(=O)n2C,,5.96 µM (active)
CC(=O)N1CCc2cc(S(=O)(=O)NC(Cc3ccccc3)C(=O)Nc3cc(C)cc(C)c3)ccc21 (stereo not given),-21.5%,
Cc1cccc(Cn2nnc3c(=O)[nH]c(C4CCCN(C(=O)c5ccc(C(C)(C)C)cc5)C4)nc32)c1 (stereo not given),,2.66 µM (active)
Cc1ccccc1OCC(O)CN(Cc1ccccc1O)C1CCCCC1 (stereo not given),,0.119 µM (active)
COCCN1C(=O)c2ccccc2C(C(=O)Nc2nc3ccccc3[nH]2)C12CCCC2 (stereo not given),,4.22 µM (active)
CCc1nc(NCc2cn[nH]c2-c2ccc(Cl)cc2)c2cnn(C)c2n1,56.2%,
COc1cccc(C2Cn3nnc(-c4nc(-c5ccccc5Br)no4)c3CO2)c1 (stereo not given),-18.1%,
O=c1oc2c(CN3CCOCC3)c(O)ccc2cc1-c1ccccc1,,9.44 µM (active)

SMILES,"activity change, negative = inhibition",Potency
Cc1ccc(S(=O)(=O)c2nnn3c2nc(N2CCN(c4ccccn4)CC2)c2ccccc23)cc1,,7.5 µM (active)
COc1ccccc1CC(=O)N1CCC2(CC1)N=C(c1cccc(Br)c1)NO2,-7.17%,
Cc1cc[n+](CC(=O)Nc2cccc(C)c2)cc1,28.2%,
CC1(C)Cc2ccccc2C2=NNC(=O)C2=N1,,3.35 µM (active)
CCc1ccccc1CN1CCC(CO)(CN2CCCC2)CC1,0.298%,
CCCOC(=O)c1c(NC(=O)C(C)Sc2nc(-c3ccccc3)cc(C(F)(F)F)n2)sc(C(=O)N(C)C)c1C (stereo not given),,1.68 µM (active)
O=C(NCCCNc1ccnc2cc(Cl)ccc12)c1ccccc1F,,0.842 µM (active)
Cc1cccc(NC(=O)CCN2CCN(c3ccccc3F)CC2)c1,18.2%,
O=C(CCC1CCCC1)N1CC(c2nnc(-c3ccncc3)o2)C2(CCOCC2)C1 (stereo not given),10.2%,
COc1cccc(CN(C)C2CCc3ccccc32)c1 (stereo not given),-11.5% [at 43.1 µM],
CCn1cc(CN2CCCC23CCN(c2cc(C)nc4ccccc24)CC3)c(C)n1,,4.22 µM (active)
Cc1ccccc1OCCn1cc(C(=O)c2ccco2)c2ccccc21,,5.31 µM (active)
Cc1cc(C)n(Cc2ccc(C(=O)N3CCC(c4noc(-c5cccnc5)n4)C3)o2)n1 (stereo not given),5.3%,
Cc1ccc(N(C)C2=NC(=O)CS2)cc1Cl,,9.44 µM (active)
CC(C)(C)n1nnnc1C(c1cc2cc3c(cc2[nH]c1=O)OCO3)N1CCN(c2ccccc2)CC1 (stereo not given),,7.5 µM (active)
CN1CC2(CCN(S(=O)(=O)c3ccc(C#N)cc3)CC2)CC1C(=O)N1CCOCC1 (stereo not given),1.39%,
COc1ccc(O)c(C(=O)c2cnc3c(c2)c(-c2ccc(F)cc2)c(C#N)c(=O)n3C)c1,,5.96 µM (active)
CCN(CC)c1ccc2oc(=O)c(C)nc2c1,,6.68 µM (active)
O=C(c1cnn2c(C(F)F)cc(-c3ccccc3)nc12)N1CCCCC1c1cccnc1 (stereo not given),,8.41 µM (active)
CC(Oc1ccc(F)cc1)C(=O)Nc1cc(Cl)ccc1-n1cncn1 (stereo not given),,6.68 µM (active)
Cc1ccccc1CN1C[C@@H]2C[C@@H](c3cn[nH]c3-c3ccccc3)N3CCC[C@@]23C1=O,,15 µM (active)
O=C(Nc1nnc(SCc2ccc(F)cc2)s1)c1ccccn1,,8.41 µM (active)
O=C(c1ccc(F)c(Cl)c1)N1CCN(c2cc(C(F)(F)F)ncn2)CC1,5.98%,

SMILES,"activity change, negative = inhibition",Potency
CN(Cc1cccn1C)S(C)(=O)=O,30.2% [at 57.5 µM],
COC(=O)c1ccc2c(=O)n(CCCCCC(=O)NCCc3ccccc3)c(=O)[nH]c2c1,3.51%,
CCOC(=O)C1=C(c2ccccc2)N=c2s/c(=C\c3cc(OC)c(OC)c(OC)c3)c(=O)n2C1c1cccs1 (stereo not given),,5.96 µM (active)
c1ccc(Oc2ccc(Nc3cnc4ccc(N5CCOCC5)nn34)cc2)cc1,,7.69 µM (active)
CC1(c2ccccc2)N(Cc2ccccc2)C(=O)OC12CCN(Cc1cccc(O)c1)CC2 (stereo not given),,8.41 µM (active)
COCCN1C(=O)CC[C@]2(C(=O)NCc3ccccc3Cl)CCCC[C@@H]12,-5.07%,
CCCN(CC1CCOC1)S(=O)(=O)c1ccc(C)c(C)c1 (stereo not given),13.2%,
O=C(Nc1nccs1)C1c2ccccc2C(=O)N(C2CCCC2)C12CCCC2 (stereo not given),,4.22 µM (active)
CNC(=O)[C@@H]1C[C@H](Oc2ccccc2)CN1C(=O)c1cc2ccccc2[nH]1,5.84%,
O=C(C1CC1)N(Cc1nc2ccccc2c(=O)[nH]1)Cc1cccs1,20.1%,
O=C(NC1CCN(c2cc(-c3cccs3)[nH]n2)C1)c1cccs1 (stereo not given),-18.2%,
Cc1ccc([S+](=O)([O-])NC2CCCN(c3nc4ncccc4o3)C2)cc1 (stereo not given),0%,
O=C(Nc1ccc(F)cc1)N1CCOc2ccc(CN3CCc4ccccc4C3)cc2C1,,8.41 µM (active)
COC(=O)c1cccc(NC(=S)N[C@H]2CO[C@H]3[C@@H]2OC[C@H]3OC(=O)Nc2ccccc2)c1,7.55%,
CCc1ccc(CN(C(=O)c2nc(SC)ncc2Cl)C2CCS(=O)(=O)C2)cc1 (stereo not given),-8.57%,
Cc1noc(-c2ccn3c(CNC(=O)c4ccccc4Cl)nnc3c2)n1,10.4%,
COc1cccc(CNC(=O)N[C@@H]2CN(Cc3ccncc3)C[C@H]2CN(C)C)c1,0%,
O=S(=O)(c1ccc(Cl)cc1)N1CCN(C(=S)Nc2ccccc2F)CC1,,2.37 µM (active)
CCCN1C(CC(C)C)=NS(=O)(=O)c2cc(NC(=O)c3ccco3)ccc21,,7.5 µM (active)
CC1(C)C(=O)N(CC2CCOCC2)[C@H]2CN(Cc3ccccc3O)C[C@H]2[S+]1(=O)[O-],16.8% [at 43.1 µM],
CC(=O)c1c(N2CCN(C)CC2)[nH]c(-c2ccccc2)nc1=S,,5.96 µM (active)
